Assay [1] in a line: qHTS assay to test for compound auto fluorescence at 535 nm (green) in HEK293 cells (AID 720680).
Assay [2] is described as follows: qHTS assay to test for compound auto fluorescence at 460 nm (blue) in HEK293 cell free culture (AID 720681). A digest of the protocol:
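Test compounds were pinned into cell-free culture medium (DMEM with 10% FBS) and fluorescence was read directly at Ex/Em 405/460 nm. Signals were expressed as fluorescence equivalents of triamterene, with DMSO vehicle as control.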

Assay [3] can be described thus: qHTS assay to test for compound auto fluorescence at 535 nm (green) in HEK293 cell free culture (AID 720682). In outline: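 DMEM + 10% FBS, cell-free; cpd or DMSO pinned in; Ex485/Em535 read; output as fluorescein-equivalent signal.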
A short description of assay [4]: qHTS assay to test for compound auto fluorescence at 590 nm (red) in HEK293 cell free culture (AID 720683). A digest of the protocol: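 Tox21 10K library compounds were pinned into cell-free DMEM with 10% FBS and fluorescence was read at excitation 540 nm. Activity is expressed as Rose Bengal sodium equivalency.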
The nature of assay [5]: qHTS assay to test for compound auto fluorescence at 590 nm (red) in HepG2 cell free culture (AID 720684). In outline:
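Readout: intrinsic compound fluorescence at 590 nm emission after 540 nm excitation, scaled to Rose Bengal sodium. Matrix was cell-free MEM with 10% FBS; DMSO vehicle wells served as control.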

Assay [6] is described as follows: qHTS assay to test for compound auto fluorescence at 460 nm (blue) in HepG2 cell free culture (AID 720685). A digest of the protocol:
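Cell-free plates of MEM plus 10% FBS received 23 nL compound or DMSO vehicle; blue-channel (405/460 nm) intensity scored against triamterene as reference fluorophore.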

A short description of assay [7]: qHTS assay to test for compound auto fluorescence at 535 nm (green) in HepG2 cell free culture (AID 720686).
The nature of assay [8]: qHTS assay to test for compound auto fluorescence at 460 nm (blue) in HepG2 cells (AID 720687). In outline: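 Cells (2,000/well in MEM with 10% FBS) attached overnight at 37 C, then were exposed to compound or DMSO for 1 hr at 37 C, 5% CO2. Fluorescence read at Ex/Em 405/460 nm, expressed as triamterene-equivalent signal.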
Assay [9] can be described thus: qHTS assay to identify small molecule antagonists of the glucocorticoid receptor (GR) signaling pathway - cell viability counter screen (AID 720693). Note: nearly all actives have a fitted effect of over 55% in size.
Assay [10] can be described thus: qHTS assay for identifying genotoxic compounds that show differential cytotoxicity against isogenic chicken DT40 cell lines with known DNA damage response pathways - wild type cell line (AID 743012). Note: nearly all actives have a fitted effect of over 60% in size. A digest of the protocol:
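CellTiter-Glo luminescence readout of viability in wild type DT40 cells after 40 h compound exposure at 37 C/5% CO2; 300 cells/well; reagent incubated 30 min at room temperature before reading.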

A short description of assay [11]: qHTS assay to identify small molecule antagonists of the androgen receptor (AR) signaling pathway - cell viability counter screen (AID 743033; note: nearly all actives have a fitted effect of over 45% in size).
Assay [12] can be described thus: qHTS assay to identify small molecule antagonists of the androgen receptor (AR) signaling pathway using the MDA cell line - cell viability counter screen (AID 743041; note: nearly all actives have a fitted effect of over 45% in size). A digest of the protocol: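 qHTS viability read-out; MDA-kb2 AR-luc; R1881-stimulated; 16 h exposure at 37C, 0% CO2; CellTiter-Fluor, 30 min; fluorescence intensity.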
Assay [13] in a line: qHTS assay for identifying genotoxic compounds that show differential cytotoxicity against isogenic chicken DT40 cell lines with known DNA damage response pathways - Rev3 mutant cell line (AID 743014). Note: nearly all actives have a fitted effect of over 55% in size. Note: potency is the fitted concentration of half-maximal effect.
Assay [14] in a line: qHTS assay for identifying genotoxic compounds that show differential cytotoxicity against isogenic chicken DT40 cell lines with known DNA damage response pathways - Rad54/Ku70 mutant cell line (AID 743015). Note: nearly all actives have a fitted effect of over 60% in size.
The target of assay [15] is Glucocorticoid receptor (Homo sapiens) (UniProt P04150). Kind of assay: qHTS assay to identify small molecule agonists of the glucocorticoid receptor (GR) signaling pathway (AID 720691; active = well fitted activation curve with a large enough effect in the signal ratio in the repeat runs, not every such curve was filed as active; the % refers to the signal ratio). In outline:
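HeLa GR-bla reporter line; cells pre-incubated 4 h, compound in DMSO 18 h at 37 C; LiveBLAzer B/G FRET substrate 2 h RT; fluorescence intensity read-out.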

Assay [16] has the same target. Description: qHTS assay to identify small molecule antagonists of the glucocorticoid receptor (GR) signaling pathway (AID 720692; active = well fitted inhibition curve with a large enough effect in the signal ratio in the repeat runs, not every such curve was filed as active; the % refers to the signal ratio). A digest of the protocol:
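Read-out: beta-lactamase FRET substrate fluorescence, 2 h at room temperature, in HeLa cells stably carrying a GRE-driven bla reporter. Compounds were co-incubated with 5 nM dexamethasone agonist (final) for 18 h at 37 C.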

Assay [17] deals with Androgen receptor (Homo sapiens) (UniProt P10275). Description: qHTS assay to identify small molecule antagonists of the androgen receptor (AR) signaling pathway (AID 743035; active = well fitted inhibition curve with a large enough effect in the signal ratio in the repeat runs, not every such curve was filed as active; the % refers to the signal ratio). A digest of the protocol:
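AR-bla HEK293 reporter cells; 4 h settle at 37C/5% CO2; compound + R1881 agonist, 16 h at 37C; LiveBLAzer B/G FRET substrate 2 h RT; fluorescence intensity read. qHTS format.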

Assay [18] shares this target. Kind of assay: qHTS assay to identify small molecule agonists of the androgen receptor (AR) signaling pathway using the MDA cell line (AID 743040; note: nearly all actives have a fitted effect of over 20% in size). In outline: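 Agonist activity is measured as luciferase luminescence in human MDA-kb2 cells whose MMTV reporter responds to both AR and GR. Compounds in DMSO incubate 16 h at 37C, 0% CO2, and ONE-Glo is read after 30 min.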

Assay [19] shares this target. Kind of assay: qHTS assay to identify small molecule antagonists of the androgen receptor (AR) signaling pathway using the MDA cell line (AID 743042; note: nearly all actives have a fitted effect of over 55% in size). In outline: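 MDA-kb2 cells (human breast carcinoma, stably carrying an MMTV-luciferase reporter responsive to AR and GR) were plated at 3,000 cells/well and preincubated 5 hr at 37C, then given compound plus R1881 agonist for 16 h. ONE-Glo luminescence was read.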

The target is the same in assay [20]. Description: qHTS assay to identify small molecule agonists of the androgen receptor (AR) signaling pathway (AID 743036; active = well fitted activation curve with a large enough effect in the signal ratio in the repeat runs, with a control signal flat, not every such curve was filed as active; the % refers to the signal ratio). A digest of the protocol: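 Screening used 2,000 AR-bla HEK293 cells per well, treated 16 h at 37C with test compounds in DMSO alongside positive and DMSO-only controls; beta-lactamase activity was then read by LiveBLAzer B/G FRET fluorescence after 2 h at room temperature.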

Inconclusive results are not listed. Active and inactive are the calls of the source. Unless noted, calls come from the whole dose curve; as a rule, active = well fitted curve in the direction sought with a large enough effect in the repeat runs; inconclusive = weak or mixed curves; inactive = no such curve, though single readings can be large; an effect the other way counts as inactive or inconclusive.

Sequence of Androgen receptor (Homo sapiens) (P10275 whole entry, looked up): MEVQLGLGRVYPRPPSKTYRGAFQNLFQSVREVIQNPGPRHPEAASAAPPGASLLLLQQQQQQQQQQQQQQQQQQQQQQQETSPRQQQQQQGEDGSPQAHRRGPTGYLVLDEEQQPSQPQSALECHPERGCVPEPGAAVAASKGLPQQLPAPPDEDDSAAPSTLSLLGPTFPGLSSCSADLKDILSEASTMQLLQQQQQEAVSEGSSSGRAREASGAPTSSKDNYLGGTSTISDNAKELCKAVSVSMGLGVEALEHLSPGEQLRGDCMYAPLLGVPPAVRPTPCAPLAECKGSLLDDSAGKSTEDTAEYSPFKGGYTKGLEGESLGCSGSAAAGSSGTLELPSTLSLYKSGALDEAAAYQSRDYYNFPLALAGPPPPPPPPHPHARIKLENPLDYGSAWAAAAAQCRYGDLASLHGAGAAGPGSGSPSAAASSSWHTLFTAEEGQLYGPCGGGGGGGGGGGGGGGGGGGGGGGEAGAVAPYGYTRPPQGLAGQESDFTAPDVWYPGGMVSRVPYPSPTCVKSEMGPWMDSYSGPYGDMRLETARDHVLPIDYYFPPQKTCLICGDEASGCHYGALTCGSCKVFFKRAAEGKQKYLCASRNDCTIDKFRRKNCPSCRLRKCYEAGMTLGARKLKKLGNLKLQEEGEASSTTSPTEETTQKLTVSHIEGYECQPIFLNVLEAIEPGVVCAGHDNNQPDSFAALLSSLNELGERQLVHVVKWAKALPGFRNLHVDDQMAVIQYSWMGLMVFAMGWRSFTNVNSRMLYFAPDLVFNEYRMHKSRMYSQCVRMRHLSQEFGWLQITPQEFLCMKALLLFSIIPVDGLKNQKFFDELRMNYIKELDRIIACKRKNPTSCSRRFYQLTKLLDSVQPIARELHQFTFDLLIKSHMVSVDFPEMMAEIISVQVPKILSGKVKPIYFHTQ
Sequence of Glucocorticoid receptor (Homo sapiens) (P04150 whole entry, looked up): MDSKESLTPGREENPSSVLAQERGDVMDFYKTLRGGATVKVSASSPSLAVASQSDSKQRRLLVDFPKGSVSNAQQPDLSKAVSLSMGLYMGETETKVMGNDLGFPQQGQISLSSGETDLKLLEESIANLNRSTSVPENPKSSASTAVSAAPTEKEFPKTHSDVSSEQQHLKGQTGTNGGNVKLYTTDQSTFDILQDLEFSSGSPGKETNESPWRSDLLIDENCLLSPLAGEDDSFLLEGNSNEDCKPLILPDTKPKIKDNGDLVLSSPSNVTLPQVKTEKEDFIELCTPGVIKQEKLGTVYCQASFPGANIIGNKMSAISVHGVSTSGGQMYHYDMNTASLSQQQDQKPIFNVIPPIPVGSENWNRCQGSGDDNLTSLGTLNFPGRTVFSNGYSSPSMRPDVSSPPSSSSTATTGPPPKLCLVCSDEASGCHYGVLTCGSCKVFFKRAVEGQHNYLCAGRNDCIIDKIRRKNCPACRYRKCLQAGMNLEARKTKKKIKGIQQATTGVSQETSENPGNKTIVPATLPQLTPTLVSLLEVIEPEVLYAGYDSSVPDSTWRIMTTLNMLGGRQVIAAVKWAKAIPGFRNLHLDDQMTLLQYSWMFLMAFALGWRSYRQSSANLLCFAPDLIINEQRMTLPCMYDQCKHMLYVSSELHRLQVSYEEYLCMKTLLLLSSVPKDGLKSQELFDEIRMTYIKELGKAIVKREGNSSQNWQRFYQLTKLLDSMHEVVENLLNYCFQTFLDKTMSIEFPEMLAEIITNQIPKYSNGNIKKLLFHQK

On to `CCC(C)(CCC(C)C)C(=O)O` (configuration not stated), for which the outcome in assay [1], in [2], in [3], in assay [4], in [5] and in assay [6] was inactive. Besides, the molecule was called inactive in [7], in assay [8] and in [9]. In addition, the Potency result in assay [10], in [11] and in assay [12] was “inactive” in each case.
With `NCCS`, the result in assay [1], in [2], in assay [3], in [4], in assay [5] and in [6] was inactive. Besides, the molecule was called inactive in assay [7] and in assay [8]. In addition, the Potency result in assay [10], in [13], in [14], in assay [11] and in assay [12] was “inactive” each time.
Consider `C=C1CC/C=C(\C)CC[C@@H]2[C@@H]1CC2(C)C`, for which the call in [1], in [2], in [3], in [4], in assay [5] and in assay [6] was inactive. In addition, the molecule was called inactive in assay [7], in [8] and in assay [9]. For the same molecule, the Potency entry in assay [10], in assay [11] and in assay [12] was “inactive” each time.
Take `Cc1cc(NC(=O)C2=C(O)c3ccccc3S(=O)(=O)N2C)no1`: the molecule was called inactive in assay [1], in [2], in assay [3], in assay [4], in assay [5] and in assay [6]. The outcome in [7], in assay [16] and in assay [9] was inactive. Moreover, the Potency result in [15], in assay [10], in assay [13], in assay [14], in assay [11] and in [12] was “inactive” each time.
Take `C=CCCCCCCCCCCCC`: the outcome in [1], in [2], in assay [3], in assay [4], in [5] and in assay [6] was inactive. The molecule was classed as inactive in [7], in assay [16], in [9] and in [18]. Also, the Potency result in assay [15], in assay [10], in assay [13], in [14], in assay [11] and in assay [17] was “inactive” throughout. Besides, the Potency entry in assay [12] and in [19] was “inactive” throughout.
For `CC(C)CC(C)CC(C)CC(C)COC(=O)c1ccccc1C(=O)OCC(C)CC(C)CC(C)CC(C)C` (configuration not stated), the result in [1], in assay [2], in [3], in assay [4], in assay [5] and in assay [6] was inactive. Also, the molecule was classed as inactive in [7], in assay [8] and in assay [9]. Also, the Potency result in assay [10], in assay [11] and in assay [12] was “inactive” in each case. Also, the Potency in assay [13] was 25.3 µM (active).
For `CCCCCCCCC(=O)Cl`, the call in [1], in assay [2], in [3], in assay [4], in assay [5] and in assay [6] was inactive. For the same molecule, the call in assay [7], in [8] and in [9] was inactive. Moreover, the Potency entry in assay [13], in [11] and in assay [12] was “inactive” throughout.
On to `CC(C(=O)O)c1ccc2c(c1)CC(=O)c1ccccc1S2` (configuration not stated), for which the molecule was called inactive in [1], in [2], in assay [3], in assay [4], in assay [5] and in assay [6]. The molecule was called inactive in assay [7], in assay [16], in assay [9] and in assay [18]. The Potency result in assay [15], in assay [10], in [13], in assay [14], in [11] and in assay [17] was “inactive” throughout. For the same molecule, the Potency result in [19] was “inactive”.
With `CC(=O)NCc1c(I)c(NC(C)=O)c(I)c(C(=O)O)c1I`, the call in [1], in assay [2], in assay [3], in [4], in [5] and in [6] was inactive. In addition, the molecule was classed as inactive in assay [7], in assay [8], in assay [9], in assay [20] and in assay [18]. In addition, the Potency entry in assay [10], in assay [14], in assay [11] and in assay [19] was “inactive” in each case.
